Source: PubChem
Sa growth inh – inhibitors of Staphylococcus aureus growth at 42 °C; relative growth, % (test concentration not listed); AID 720641; 0.53% of 170,000 active; S. aureus RN4220 growth, OD600, 20 h; hits give low values;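 active = relative growth at most 50% at the other temperature and 20+ points below 30 °C, or under 10% at both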
S aureus helic – blocks Staphylococcus aureus DNA helicase; 0.05% of 120,000 active; purified S. aureus helicase, fluorescence unwinding assay; inhibition, % (concentration not given with the values); in the data active = inhibition above about 25%, passing the limit was not always enough
Numbers stand for hits; . = inactive; / = not tested or not shown; ! = not active in a repeat. Many of the other results were omitted from the sample, so hits are more common in it than they were.

SMILES | Sa growth inh | S aureus helic
CC(C)c1ccc(S(=O)(=O)/N=C2/C=C(Sc3ncn[nH]3)C(=O)c3ccccc32)cc1 | 1.2 | .
Cc1nn(-c2ccccc2)c2sc(C(=O)OCC(=O)C(C)(C)C)cc12 | . | .
COc1ccc(C(=O)Nc2c(O)c3ccccc3oc2=O)cc1OC | . | .
c1c(SSc2cn3c(n2)CCC3)nc2n1CCC2 | -0.6 | .
CCC(=O)Nc1nnc(-c2cccc(OC)c2)o1 | 0.6 | .
C=CCN(CC=C)Cn1nc(-c2c[nH]c3ccccc23)oc1=S | 43 | .
O=C(CN1C(=O)c2ccccc2C1=O)NCC(F)(F)F | . | .
CN1CCN(c2ccc(Nc3ccnc4cc(Cl)ccc34)cc2Cl)CC1 | . | .
CCN(CC)CC(=O)N1N=C(c2cccs2)CC1c1ccccc1O (stereo not given) | . | .
CN(C)S(=O)(=O)c1cccc(C(=O)N=C=S)c1 | . | .
O=S(=O)(c1cc(O)cc(S(=O)(=O)C(F)(F)F)c1)C(F)(F)F | -0.3 | .
CCOC(=O)c1cnn(-c2nc(-n3ncc(C(=O)OCC)c3N)c3c4c(sc3n2)COC(C)(C)C4)c1N | . | .
COc1ccc(-n2c(SCC(=O)N(C)Cc3cccs3)nc3ccccc32)cc1 | . | .
COC(=O)c1cccc(C(=O)OC)c1 | . | .
Cc1cc2ncn(CCC(=O)Nc3ccccc3F)c2cc1C | . | .
CN(C)C(=O)/C=C/c1ccc2c(c1)OCO2 | . | .
O=C(O)C1Cc2ccccc2N1 (stereo not given) | . | .
CO[C@H]1C=CO[C@@]2(C)Oc3c(C)c(O)c4c(O)c(c5c(c4c3C2=O)NC2(CCN(CC(C)C)CC2)N=5)=NC(=O)C(C)=CC=C[C@H](C)[C@H](O)[C@@H](C)[C@@H](O)[C@@H](C)[C@H](OC(C)=O)[C@@H]1C | 0.6 | /
CCn1c(=O)cc(Nc2ccc(C)c(C)c2)[nH]c1=O | 2.4 | .
CC12CC(c3ccccc3O1)C(S(=O)(=O)c1ccccc1)C(=O)N2 (stereo not given) | . | .
O=S(=O)(Nc1ccccc1Cl)c1ccc2[nH]c(=S)oc2c1 | . | .
NC1CCN(c2nc3c(cc2F)c(=O)c(C(=O)O)cn3-c2ccc(F)cc2F)C1 (stereo not given) | -1.0 | /
Cn1nnnc1SCC1=C(C(=O)O)N2C(=O)C(NC(=O)C(OC=O)c3ccccc3)C2SC1 (stereo not given) | -0.7 | /
C[N+](C)(CCOc1ccccc1)Cc1ccccc1 | . | /
C[C@@H](O)[C@H]1C(=O)N2C(C(=O)O)=C(SCCN=CN)C[C@H]12 | 29 | /
SMILES | Sa growth inh | S aureus helic
CC1(C)SC(c2ccc(C3NC(C(=O)O)C(C)(C)S3)cc2)NC1C(=O)O (stereo not given) | . | .
Cc1nn(-c2nc3ccccc3[nH]2)c(N)c1-c1ccccc1 | . | .
N#C/C(=C\c1ccccc1)c1cccc(Cl)c1 | 44.3 | /
O=c1[nH]c2cc3c(cc2cc1CN(CCN1CCOCC1)C(=S)Nc1ccccc1)OCCO3 | . | .
COC(=O)[C@@H]1CC(=O)O[C@H](C)C/C=C/C=C/[C@H](O)[C@H](C)C[C@H](CC=O)[C@H](OC2O[C@H](C)[C@@H](OC3C[C@@](C)(O)[C@@H](OC(=O)CC(C)C)[C@H](C)O3)[C@H](N(C)C)[C@H]2O)[C@H]1OC (stereo not given in full) | -0.6 | /
Cc1ccc(NC(=O)c2ccc(CNS(=O)(=O)c3ccc4c(c3)C(C)(C)C(=O)N4C)cc2)cc1C | . | /
CO[C@@]1(NC(=O)C(C(=O)O)c2ccc(O)cc2)C(=O)N2C(C(=O)O)=C(CSc3nnnn3C)CO[C@@H]21 (stereo not given in full) | . | /
Cn1ccccc1=S | . | .
Cn1c(N/C(=C\C(=O)c2cccs2)C(F)(F)F)nc2ccccc21 | . | .
O=C(O)c1ccc(-n2[nH]c(=S)sc2=S)cc1 | . | .
CC(C)(C)c1ccccc1OCCCCCn1ccnc1 | -1.0 | .
CCCCC(=O)Nc1nnc(-c2ccc(Cl)s2)o1 | 8.8 | .
CCc1[nH]nc2c1C(c1cc(OC)c(OC(C)=O)c(OC)c1)C(C#N)=C(N)O2 (stereo not given) | . | .
CCOc1ccccc1NC(=O)COC(=O)Cc1ccc(OC)cc1 | . | .
CCn1c2ccccc2c2cc(N=C=S)ccc21 | . | .
C[n+]1ccc(/C=C/c2ccccc2O)c2ccccc21 | . | 50
CN(C)C(=O)COC(=O)c1ccccc1NCCO | . | .
CCN1CCN(C(=O)NC(C(=O)NC2C(=O)N3C(C(=O)O)=C(CSc4nnnn4C)CSC23)c2ccc(O)cc2)C(=O)C1=O (stereo not given) | -1.3 | /
CCOC(=O)C(C#N)c1ccccn1 (stereo not given) | . | /
COc1c(N2CCNC(C)C2)c(F)cc2c(=O)c(C(=O)O)cn(C3CC3)c12 (stereo not given) | -0.9 | /
FC(F)(F)c1ccc2sc(=S)[nH]c2c1 | -0.8 | .
CCCCCCCCCCCCCCCC(=O)O[C@@H]1[C@@H](O)[C@@H](O)[C@@H](C(NC(=O)[C@@H]2C[C@@H](CCC)CN2C)C(C)Cl)O[C@@H]1SC (stereo not given in full) | . | /
CC(Sc1nnc(C(C)NC(=O)c2ccccc2)n1C)C(=O)Nc1ccc2c(c1)OCO2 (stereo not given) | . | .
CN(C1=CC(=O)c2ccccc2C1=O)c1ccccc1 | / | .
O=S(=O)(c1ccc(Cl)cc1)N1CCc2ccccc21 | 0.3 | .
SMILES | Sa growth inh | S aureus helic
O=C(CCN1CCCCC1)c1ccccc1 | . | .
Cc1onc(-c2ccccc2)c1C(=O)N[C@@H]1C(=O)N2[C@@H]1SC(C)(C)[C@@H]2C(=O)O | -1.3 | /
COc1ccccc1C(CC(=O)N1CCCC1)c1ccc2c(c1)OCO2 (stereo not given) | . | .
S=c1[nH]c(-c2ccccc2)cs1 | 16 | .
O=C(CN1C(=O)/C(=C/c2ccccc2F)Sc2ccccc21)N1CCCC1 | . | .
Cc1ccccc1Nc1cc(C)c(C#N)c2nc3ccccc3n12 | 1.2 | .
CN(C)/N=C/c1ccc(P(N2CCOCC2)N2CCOCC2)o1 | . | .
Cc1ccc2c(c1)c1c(n2CCC#N)CC[N+](C)(C)C1 | . | .
CO/N=C1\CN(c2nc3c(cc2F)c(=O)c(C(=O)O)cn3C2CC2)CC1CN (stereo not given) | -1.0 | /
CCN1/C(=C/C2=CC(=O)CC(C)(C)C2)Sc2ccccc21 | 1.0 | .
CS(=O)c1nc(-c2ccccc2)cc(C(F)(F)F)n1 (stereo not given) | -0.2 | .
S=C(NCCN1CCOCC1)Nc1ccc(-c2nnc3n2CCCCC3)cc1 | . | .
Cc1noc(C)c1CC(=O)N1CC(C(N)=O)Oc2ccccc21 (stereo not given) | . | .
CCOC(=O)c1sc(-c2ccccc2)cc1N | / | .
CCc1cc(-c2[nH]ncc2-c2ccc(Br)cc2)c(O)cc1O | / | .
CCn1cc(C(=O)O)c(=O)c2cc(F)c(N3CCNCC3)nc21 | . | /
Cc1cccc(C(=O)Nc2sc3c(c2C(=O)N2CCCC2)CCC3)c1 | . | .
O=C(O)c1ccc(CSc2nc3ccccc3s2)cc1 | / | .
CCOCCCn1c(C)c(C)c(C#N)c1N | . | .
CN[C@@H]1[C@@H](O[C@H]2O[C@H](CO)[C@@H](N)[C@H](O)[C@H]2O)O[C@H]2C[C@@H](N)[C@H](O[C@H]3[C@H](O)[C@@H](O)[C@H](N)C[C@@H]3N)O[C@@H]2[C@@H]1O | . | /
COc1ccccc1NC(=O)c1ccc(NC(=O)CSc2nnc(C)n2N)cc1 | . | .
COc1ccc(C(=O)CSc2nc(C)c(C(N)=O)c(C)c2C#N)cc1 | / | .
O=C(Nc1cccnc1)c1ccc(Oc2cc(Cl)cc(Cl)c2)o1 | . | /
O=c1cc(-c2ccccc2)[nH]n1-c1nc2ccccc2[nH]1 | 7.5 | .
CCc1cc2c(=O)c(-c3csc(C)n3)coc2cc1OC(C)C(=O)O (stereo not given) | . | .
COc1cccc(N=C2NN=C(c3ccc(S(=O)(=O)N4CCCCC4)cc3)CS2)c1 | . | .
COC(=O)Oc1ccc2c3c(c(=O)oc2c1)CCCC3 | / | .
